High-throughput results (PubChem)
Tb PYK inh = inhibitors of Trypanosoma brucei pyruvate kinase; TbPYK enzyme, Kinase-Glo Plus ATP luminescence, 45 min; hit rate 0.12% among 410,000; Q57TT1; AID 624173; Potency, µM (top dose mostly 76.8 µM), without a hit: at the top dose activity, negative = inhibition, most hits filed as inhibitors; note: potency is the fitted concentration of half-maximal effect; % is set by controls: 0 for no effect and ±100 for the full control effect; nearly all actives have a fitted effect of over 50% in size
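Enzyme and substrate buffer are dispensed first and compound is pin-transferred. ADP at 130 uM final then starts the reaction, which runs 45 min at room temperature. Detection reagent is added for 10 min before luminescence is imaged.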
Cycloheximide cs = counter-screen hit for Shiga toxin inhibitors, cycloheximide | cell reporter, cycloheximide protein synthesis inhibition counterscreen | max response, % | hit rate 12% among 300,000; in the data active = max response mostly above about 13%, no sharp cut-off; inactive = mostly below about 14%; note: read at 38.3 µM for the half of the compounds with a filed dose; 0% is about no effect
Shiga inhibitor = blocks Shiga toxin action in Vero cells | Vero cells, Shiga toxin protein synthesis inhibition reporter | inhibition, % at 38.7 µM | hit rate 9.2% among 290,000 | AID 2315; in the data active = inhibition mostly above about 28%, no sharp cut-off; inactive = mostly below about 43%; note: 0% is about no effect
LmPK inh = LmPK (Leishmania mexicana) enzyme inhibition; Q27686; Potency, µM (highest dose often 57.5 µM), without a hit: top-dose activity change, negative = inhibition, usual class: inhibitors; hit rate 0.37% among 290,000; AID 1721; purified LmPK, Kinase-Glo ATP luminescence, 1 h; note: potency is the fitted concentration of half-maximal effect; % is set by controls: 0 for no effect and ±100 for the full control effect
Target sequence (Q27686 whole entry, looked up): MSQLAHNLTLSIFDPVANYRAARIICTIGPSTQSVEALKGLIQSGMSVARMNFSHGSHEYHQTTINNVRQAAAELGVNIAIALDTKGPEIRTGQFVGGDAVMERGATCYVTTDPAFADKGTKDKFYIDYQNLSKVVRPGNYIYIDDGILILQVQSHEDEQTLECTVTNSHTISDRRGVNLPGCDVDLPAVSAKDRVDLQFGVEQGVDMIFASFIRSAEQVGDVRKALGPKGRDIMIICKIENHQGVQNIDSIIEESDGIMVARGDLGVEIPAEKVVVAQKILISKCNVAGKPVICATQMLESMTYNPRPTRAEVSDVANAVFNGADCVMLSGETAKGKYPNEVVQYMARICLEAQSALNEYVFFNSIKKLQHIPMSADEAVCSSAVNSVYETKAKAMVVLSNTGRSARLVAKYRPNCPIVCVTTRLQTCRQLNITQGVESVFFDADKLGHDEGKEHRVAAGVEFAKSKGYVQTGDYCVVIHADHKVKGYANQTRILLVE
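Pyruvate kinase activity monitored as ATP production (luciferase luminescence). Conditions: 0.1 nM enzyme, 0.5 mM PEP, 0.1 mM ADP, 1 h, RT; normalized against uninhibited and no-enzyme wells.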
RE007 growth inh = less growth of the S. pombe RE007 Vpr strain | S. pombe RE007 Vpr strain, BacTiter-Glo ATP luminescence, 24 h | Potency, µM (doses to about 92.2 µM), for the others: at the highest dose activity change, negative = less growth, actives largely listed as inhibitors | hit rate 0.21% among 360,000 | AID 651644; active = well fitted falling curve with a large enough effect; inconclusive = small, poorly fitted or top-dose-only effect; inactive = no such curve, though single readings can be large or run the other way; note: potency is the fitted concentration of half-maximal effect; % is set by controls: 0 for no effect and ±100 for the full control effect; nearly all actives have a fitted effect of over 50% in size
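Fission yeast strain RE007, carrying one chromosomally integrated HIV-1 vpr copy, was seeded at OD 0.01 in PMG+AL medium with 23 nL pinned compound. After 24 h at 30 °C and 99% humidity, viability was read by BacTiter-Glo luminescence.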
FBPA Giardia inh = Giardia lamblia aldolase inhibition | hit rate 0.71% among 290,000 | Potency, µM (top dose mostly 59.6 µM), for the others: at the top dose activity, negative = inhibition, hits mostly inhibitors | purified Giardia FBPA; note: potency is the fitted concentration of half-maximal effect; % is set by controls: 0 for no effect and ±100 for the full control effect; nearly all actives have a fitted effect of over 55% in size
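40 nM FBPA preincubated 10 min at RT with compound (up to 57.5 uM final), then substrate plus GAPDH/TPI/NAD/arsenate coupling and diaphorase/resazurin added. Fluorescence read after 20 min at RT, 525/598 nm.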
An asterisk follows results filed as active; ? = inconclusive; · = not tested or not shown; [ ] = dose if it differs, or a comment. This excerpt belongs to a sample that is enriched for hits. Unless noted, calls come from the whole dose curve; as a rule, active = well fitted curve in the direction sought with a large enough effect; inconclusive = small, poorly fitted or top-dose-only effect, or another doubt; inactive = no such curve, though single readings can be large; an effect the other way counts as inactive or inconclusive.

SMILES | Tb PYK inh | Cycloheximide cs | Shiga inhibitor | LmPK inh | RE007 growth inh | FBPA Giardia inh
O=C(Cc1ccccc1)Nc1nc2ccccc2[nH]1 | 5% | 26* | 79* | 0% | 2% | -3%
CC12CN3CCN(C1)CC(C)(C3)C2=NN | -1% | 21* | 74* | 4% | -11% | 1%
Cc1cc(C(=O)Nc2nnc(C3CCCCC3)s2)cs1 | 0% | 38* | 63 | -3% | -8% | -2%
O=C(N/N=C/c1cccnc1)c1ccc(Cl)c(Cl)c1 | -3% | · | · | · | -13% | ·
CCOc1ccc(CCNC(=O)c2cc(Nc3ccc(C)cc3C)nc3ccccc23)cc1OCC | 2% | · | · | · | · | ·
CN1CCN(C(=O)COCc2cc(-c3ccc4c(c3)OCO4)on2)CC1 | -4% | 18* | 23* | 3% | 17% | -7%
CCC(Oc1ccccc1)C(=O)Nc1ccc(-c2nnc(-c3ccco3)o2)cc1 (stereo unspecified) | 4% | 36* | 89* | 0% | 52% | 1%
CC12CCC(C(=O)CC1=O)C2(C)C (stereo unspecified) | -19% | · | · | · | 10% | ·
COC(=O)NCC(C)OC(=O)Nc1cccc(Cl)c1 (stereo unspecified) | -6% | 11* | 20 | 2% | 0% | 0%
Cn1c(=O)c2sccc2n2c(CCC(=O)NCc3ccccc3)nnc12 | 4% | · | · | · | · | ·
COc1cccc(/C=C2\Oc3cc(OCC(=O)N4Cc5ccccc5C[C@H]4C(=O)O)ccc3C2=O)c1 | 2% | -2 | 3 | 0% | -2% | 11%
CC(C)n1c(NCCO)nc2ccccc21 | 2% | -5 | -11 | 2% | 2% | -6%
O=S(=O)(CCOc1ccccc1)c1nc2ccccc2[nH]1 | 6% | 18* | 23* | 0% | 0% | 25%
C=CCSc1nnc(-c2ccc(Cl)cc2Cl)o1 | 1% | 43* | 92* | -16% | ? | 5%
O=[N+]([O-])c1ccc(NN=Cc2ccccc2O)nc1 | 9% | · | · | · | -14% | ·
CCOc1ccc2ccccc2c1/C=N/NC(=O)CC1(C)OCCCO1 | 8% | 12 | 13 | 1% | -10% | ?
COc1ccccc1C(=O)Nc1nc2ccccc2s1 | ? | -13 | · | 1% | ? | 7%
CC(C)c1ccc(C(O)c2cnc(C(C)C)n2C)cc1 (stereo unspecified) | 2% | 36* | 47* | 2% | -5% | -1%
Fc1cccc(Cc2c(-c3ccco3)nc3ccc(Br)cn23)c1 | 25µM* | · | · | · | -10% | ·
CN(C)CCCNc1ncnc2sc(-c3ccccc3)cc12 | -6% | -3 | -11 | -12% | 9% | ?
Cn1ncc2c(Nc3ccc(Cl)cc3)ncnc21 | -1% | 32* | 16 | 6% | -24% | -8%
O=C(NCc1cccs1)c1ccc2c(c1)OCCO2 | 1% | 37* | 22 | -6% | 4% | 1%
CCOc1ccc(Nc2ncnc3c2cnn3C)cc1 | -1% | 16* | 20 | 0% | 10% | -1%
O=C(Cc1ccccc1)Nc1cc2c(cc1Cl)OCCCO2 | 4% | 59* | 75* | -1% | -17% | 1%
COc1ccc(-c2cn3c(n2)sc2cc(C(=O)Nc4cccc(SC)c4)ccc23)cc1 | -3% | · | · | · | · | ·
SMILES | Tb PYK inh | Cycloheximide cs | Shiga inhibitor | LmPK inh | RE007 growth inh | FBPA Giardia inh
COc1ccc(S(=O)(=O)N2CCCC2CNC(=O)C(=O)NCc2cccs2)cc1 (stereo unspecified) | 0% | · | · | · | 13% | ·
CC(=O)c1ccc(-c2ccc(C(=O)Nc3nc(C)c(C(C)=O)s3)o2)cc1 | -9% | · | · | · | 2% | ·
N=C1S/C(=C\c2ccco2)C(=O)N1c1ccc2c(c1)OCO2 | 3% | 33* | 74* | -1% | -22% | -9%
CCCNC(=O)C(CC)NC(=O)c1cccc([N+](=O)[O-])c1 (stereo unspecified) | -1% | · | · | · | 0% | ·
Cc1nnc(N2C(=O)C(O)=C(C(=O)c3ccco3)C2c2ccc(C(C)C)cc2)s1 (stereo unspecified) | -15% | 40* | 64* | 0% | 1% | -3%
CCOc1cc(/C=N/NC(=O)c2ccc(=O)n(C)c2)ccc1O | -2% | -3 | 12 | 4% | 7% | 0%
CN1C(=O)C2C(c3ccc(N(C)C)cc3)=NN(Cc3ccccc3)C2C1=O (stereo unspecified) | -12% | -1 | 1 | 12% | 16% | -10%
COc1cc(C(=O)O/N=C(\N)c2ccccn2)cc(OC)c1OC | -6% | 34* | 66* | -2% | 1% | 6%
CC(=O)Nc1ccc(-c2csc(NC(=O)CCCc3cccs3)n2)cc1 | 1% | 9 | 28 | -1% | 20% | -17%
CCOC(=O)c1sc2ccccc2c1S(=O)(=O)Nc1c(C)cccc1C | -7% | · | · | · | · | ·
N=c1nc(N)nc2n1NC(c1ccc(F)cc1)=CS2 | -25% | 20* | 47 | -1% | 3% | 4%
COc1ccccc1CCc1nnc(CCC(=O)NCC[C@@H]2C[C@@H]3C=C[C@H]2C3)o1 | 3% | 13* | 24 | 3% | -11% | -1%
Cc1cc(C(=O)N/N=C/c2ccc3c(c2)OCO3)c2ccccc2n1 | -5% | -2 | -6 | -1% | -8% | -1%
Cc1cc(C)c(NC(=O)c2ccc3c(c2)CCN3S(C)(=O)=O)c(C)c1 | 2% | -3 | -3 | 0% | 1% | 5%
CNC(=O)c1cc2cc(OC)ccc2oc1=O | -8% | -2 | -8 | 3% | 9% | -3%
CCn1ccnc1CN(C)C(=O)c1cc(COc2ccccc2SC)on1 | -3% | 53* | 96* | -5% | -12% | -4%
COc1ccc(S(=O)(=O)N2CCC(C(=O)NC(C)c3ccccc3)CC2)cc1 (stereo unspecified) | 0% | · | · | · | · | ·
COc1ccc(S(=O)(=O)Nc2ccc3c(c2)C(=O)N([C@H](C)CO)C[C@H](C)[C@@H](CN(C)C(=O)Nc2ccc(C(F)(F)F)cc2)OCCCC[C@H](C)O3)cc1 | -1% | · | · | · | -23% | ·
CC(=O)c1coc2c1cc(O)c1ccccc12 | 5% | 13 | 36 | 4% | -9% | ?
O=C(Nc1nc(COc2ccccc2)cs1)c1ccccc1F | -18% | 24 | 14* | 1% | -4% | -3%
Cc1ccc(Cl)cc1NC(=O)c1ccc(-c2nc(CSc3ccccc3)c(C)o2)cc1 | 1% | · | · | · | · | ·
O=C(Nc1ccccc1F)c1cc2nc(C(F)F)cc(C(F)F)n2n1 | 1% | 22* | 52* | -2% | 22% | -2%
COC(=O)N/N=C/c1ccc(-c2cc(Cl)cc(Cl)c2)o1 | -4% | -6 | -3 | -1% | -25% | 1%
Cc1cccc(-c2ncc(CN3CCN(CC(C)C)C(CCO)C3)cn2)c1 (stereo unspecified) | 4% | 15 | 41* | -5% | -9% | -2%
Cc1ccc2nc(C)cc(Nc3ccc4c(c3)OCCO4)c2c1 | -1% | 60* | 38* | 7% | 5% | -9%
